Measurements reported in the supplement of paper PMC12350171.
Counter-ions that a name gives are not always drawn.

Columns and labels:
Conditions in all cases: 20 µM
[1] = test system: Salmonella enterica typhimurium; test: growth AUC normalised to DMSO control (fraction of control); higher = less growth inhibition, active = hit call of the paper
How it was run: (§1)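 Three biological replicates were carried out, with OD578 read hourly for 24 h. Before inoculation at a starting OD578 of 0.01, pathogens were passaged anaerobically twice; plates were pre-reduced mGAM containing 20 μM compound and 1% DMSO, sealed with breathable membranes, and the Haemophilus parainfluenzae medium carried added hemin and NAD. Area under each growth curve was calculated by the trapezoidal rule up to the exponential-to-stationary transition and normalised to DMSO controls on the same plate.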

[2] = test system: Shigella flexneri; test: as above
How it was run: as §1

[3] = test system: Vibrio cholerae; test: as above
How it was run: as §1

[4] = test system: Yersinia pseudotuberculosis; test: as above
How it was run: as §1

[5] = test system: P. vulgatus RND KO; test: growth AUC normalised to DMSO control (median) (fraction of control); higher = less growth inhibition, active = hit call of the paper
How it was run: (§2)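 Anaerobic growth was tracked hourly at OD578 for 24 h in 96-well plates of mGAM seeded at OD578 0.01 with each approved-drug library compound at 20 μM and 1% DMSO. Strains had first been passaged twice overnight without oxygen. Three biological replicates were run. The reported median is the area under the curve, calculated by the trapezoidal rule on curves truncated at entry into stationary phase and normalised to vehicle wells on the same plate.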

[6] = test system: P. vulgatus WT; test: as above
How it was run: as §2

[7] = test system: S. enterica typhimurium WT; test: as above
How it was run: as §2

[8] = test system: S. enterica typhimurium tolC KO; test: as above
How it was run: as §2

Measured: growth AUC normalised to DMSO control
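Throughout, for growth AUC normalised to DMSO control (median): active when median AUC fell below 0.1.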

CC(Oc1ccccc1)C(=O)N[C@@H]1C(=O)N2[C@@H]1SC(C)(C)[C@@H]2C(=O)O (some centres not stated) [Phenethicillin potassium salt]
active: [4] 0.898 | [5] 0.0155 | [6] 0.00969 | [8] 0.00227
inactive: [1] 1.01 | [2] 1.02 | [3] 1 | [7] 1

OC(CCN1CCCCC1)(c1ccccc1)C1CC2C=CC1C2 (configuration not stated) [Biperiden hydrochloride]
inactive: [1] 0.987 | [2] 0.967 | [3] 0.934 | [4] 1 | [5] 0.994 | [6] 1.01 | [7] 1.01 | [8] 0.946

CCCCOc1cc(C(=O)NCCN(CC)CC)c2ccccc2n1 [Dibucaine]
inactive: [1] 1 | [2] 1.03 | [3] 1.03 | [4] 1.05 | [5] 1.04 | [6] 1.01 | [7] 1.01 | [8] 0.993

Cc1c(-c2ccccc2)oc2c(C(=O)OCCN3CCCCC3)cccc2c1=O [Flavoxate hydrochloride]
inactive: [1] 1 | [2] 1.02 | [3] 1.01 | [4] 0.984 | [5] 1.06 | [6] 1.1 | [7] 1.02 | [8] 0.952

CN[C@H]1CC[C@@H](c2ccc(Cl)c(Cl)c2)c2ccccc21 [Sertraline]
inactive: [1] 0.992 | [2] 0.978 | [3] 0.928 | [4] 1.01 | [5] 0.998 | [6] 1.02 | [7] 0.999 | [8] 0.945

Nc1ccc(O)c(C(=O)O)c1 [Mesalamine]
inactive: [1] 1.01 | [2] 1.02 | [3] 1.02 | [4] 1.03 | [5] 1 | [6] 1.03 | [7] 0.998 | [8] 1.01

OCCN1CCN(CCCN2c3ccccc3Sc3ccc(C(F)(F)F)cc32)CC1 [Fluphenazine dihydrochloride]
inactive: [1] 1.01 | [2] 0.97 | [3] 1.01 | [4] 1.01 | [5] 1 | [6] 1 | [7] 0.993 | [8] 0.918

COC(=O)C1=C(C)NC(C)=C(C(=O)OC)C1c1ccccc1[N+](=O)[O-] [Nifedipine]
inactive: [1] 1 | [2] 0.997 | [3] 0.971 | [4] 1 | [5] 0.987 | [6] 0.996 | [7] 1.01 | [8] 0.994

CCCOc1ccccc1-c1nc2[nH]nnc2c(=O)[nH]1 [Zaprinast]
inactive: [1] 0.998 | [2] 0.977 | [3] 0.985 | [4] 0.989 | [5] 1 | [6] 1.02 | [7] 1 | [8] 1

CC(=O)[C@H]1CC[C@H]2[C@@H]3CC=C4C[C@@H](O)CC[C@]4(C)[C@H]3CC[C@]12C [Pregnenolone]
inactive: [1] 1 | [2] 0.985 | [3] 0.996 | [4] 1 | [5] 1.02 | [6] 1.02 | [7] 0.993 | [8] 0.954

O=C(O)c1ccccc1Nc1cccc(C(F)(F)F)c1 [Flufenamic acid]
inactive: [1] 0.992 | [2] 0.963 | [3] 0.906 | [4] 0.981 | [5] 0.833 | [6] 0.849 | [7] 1.01 | [8] 0.968

Cc1cccc(Nc2ccncc2S(=O)(=O)NC(=O)NC(C)C)c1 [Torsemide]
inactive: [1] 1 | [2] 1.04 | [3] 1.01 | [4] 1.01 | [5] 1.04 | [6] 1.05 | [7] 1.01 | [8] 1

COc1cc(N)c(Cl)cc1C(=O)NC1CCN(CCCOc2ccc(F)cc2)CC1OC (configuration not stated) [Cisapride]
inactive: [1] 1 | [2] 1.01 | [3] 0.929 | [4] 0.989 | [5] 0.945 | [6] 0.941 | [7] 1 | [8] 0.947

Cc1ccc2c(c1)c1c3n2CCNC3CCC1 (configuration not stated) [Pirlindole mesylate]
inactive: [1] 0.988 | [2] 0.999 | [3] 0.993 | [4] 0.964 | [5] 1.02 | [6] 1.03 | [7] 0.998 | [8] 0.992

O=C(Nc1cccc2c(=O)cc(-c3nnn[nH]3)oc12)c1ccc(OCCCCc2ccccc2)cc1 [Pranlukast]
inactive: [1] 1.01 | [2] 0.991 | [3] 1 | [4] 0.95 | [5] 0.968 | [6] 0.957 | [7] 1.01 | [8] 0.987

CCCN[C@H]1CCc2nc(N)sc2C1 [Pramipexole dihydrochloride]
inactive: [1] 0.989 | [2] 0.972 | [3] 0.989 | [4] 0.994 | [5] 0.988 | [6] 0.997 | [7] 0.992 | [8] 0.999

COc1cc([S+](C)[O-])ccc1-c1nc2cccnc2[nH]1 (configuration not stated) [Sulmazole]
inactive: [1] 1.02 | [2] 1.03 | [3] 1.04 | [4] 1.02 | [5] 1.07 | [6] 1.08 | [7] 0.999 | [8] 0.987

C#C[C@]1(O)CC[C@H]2[C@@H]3[C@H](C)CC4=C(CCC(=O)C4)[C@H]3CC[C@@]21C [Tibolone]
inactive: [1] 0.999 | [2] 0.971 | [3] 0.974 | [4] 1 | [5] 0.963 | [6] 0.994 | [7] 1 | [8] 0.986

Cc1ccc(NC(=O)c2ccc(CN3CCN(C)CC3)cc2)cc1Nc1nccc(-c2cccnc2)n1 [Imatinib]
inactive: [1] 1.03 | [2] 1.06 | [3] 1.12 | [4] 0.991 | [5] 1.12 | [6] 1.09 | [7] 1.03 | [8] 0.259

Nc1ccc(C(=O)O)c(O)c1 [Aminosalicylic acid]
inactive: [1] 1.03 | [2] 1.01 | [3] 0.988 | [4] 0.962 | [5] 1.02 | [6] 1 | [7] 1.01 | [8] 1.01

CN(C)CCCN1c2ccccc2Sc2ccccc21 [Promazine hydrochloride]
inactive: [1] 0.936 | [2] 0.945 | [4] 0.965 | [5] 0.821 | [6] 0.776 | [7] 0.991 | [8] 0.971
active: [3] 0.86

CNc1ncnc2c1ncn2[C@@H]1O[C@H](CO)[C@@H](O)[C@H]1O [N6-methyladenosine]
inactive: [1] 0.972 | [2] 1.03 | [3] 1 | [4] 0.97 | [5] 0.998 | [6] 1.02 | [7] 1.02 | [8] 1.01

CCCNC(C)(C)COC(=O)c1ccccc1 [Meprylcaine hydrochloride]
inactive: [1] 0.996 | [2] 1.02 | [3] 1.01 | [4] 1.01 | [5] 0.984 | [6] 1.01 | [7] 1 | [8] 0.995

CCN[C@H]1CN(CCCOC)S(=O)(=O)c2sc(S(N)(=O)=O)cc21 [Brinzolamide]
inactive: [1] 0.965 | [2] 0.952 | [3] 0.965 | [4] 0.989 | [5] 0.986 | [6] 0.973 | [7] 0.995 | [8] 1

CCc1c2c(nc3ccc(OC(=O)N4CCC(N5CCCCC5)CC4)cc13)-c1cc3c(c(=O)n1C2)COC(=O)[C@]3(O)CC [Irinotecan hydrochloride trihydrate]
inactive: [1] 0.999 | [2] 1.01 | [3] 1.01 | [4] 0.998 | [5] 1 | [6] 1.1 | [7] 1 | [8] 0.986

CO[C@H]1/C=C/O[C@@]2(C)Oc3c(C)c(O)c4c(O)c(c(/C=N/N5CCN(C)CC5)c(O)c4c3C2=O)NC(=O)/C(C)=C\C=C\[C@H](C)[C@H](O)[C@@H](C)[C@@H](O)[C@@H](C)[C@H](OC(C)=O)[C@@H]1C [Rifampicin]
inactive: [3] 1.01 | [7] 0.523 | [8] 0.254
active: [1] 0.23 | [2] 0.118 | [4] 0.0362 | [5] 0.0135 | [6] 0.0147

CCCC(=O)Nc1ccc(OCC(O)CNC(C)C)c(C(C)=O)c1 (configuration not stated) [Acebutolol hydrochloride]
inactive: [1] 1 | [2] 0.995 | [3] 1.01 | [4] 1.01 | [5] 1.01 | [6] 1.01 | [7] 1 | [8] 1.01

Nc1ccc(S(=O)(=O)Nc2ccnn2-c2ccccc2)cc1 [Sulfaphenazole]
active: [3] 0.856
inactive: [1] 1 | [2] 1.01 | [4] 1.01 | [5] 0.989 | [6] 0.961 | [7] 0.998 | [8] 0.981

CCOC(=O)c1ccc(N)cc1 [Benzocaine]
inactive: [1] 1.02 | [2] 1.03 | [3] 1.07 | [4] 1.03 | [5] 1.04 | [6] 1.07 | [7] 1.01 | [8] 1.01
